Assay results reported in the supplement of paper PMC4022240.
± gives the standard deviation.

What was measured:
Assay in all cases: peptide microarray binding signal (635 nm), min-max normalized on array (fraction of array maximum); higher = stronger binding
Details in all cases: peptide region: H3 5-17
[1] = molecular target: T1, HaloTag-ATRX ADD domain (163-292)
T1 chain: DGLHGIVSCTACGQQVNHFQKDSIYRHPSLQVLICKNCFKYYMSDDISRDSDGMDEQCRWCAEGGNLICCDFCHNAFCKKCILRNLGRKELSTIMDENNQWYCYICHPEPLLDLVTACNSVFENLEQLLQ
Procedure, shortened: (§1)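 Binding signal is the mean intensity of triplicate spots, min-max scaled within each library. Histone 13-mer peptide–cellulose conjugates were spotted in triplicate on nitrocellulose with a Cy3 tracer and blocked overnight at 4°C. Probing lasted 1 h at 4°C, either with biotin-labelled HaloTag reader fusions (10 nM to 1 μM) and streptavidin-Alexa Fluor 647 or with rabbit histone antibodies (1:10,000 to 1:2,000) and anti-rabbit Alexa 647. An Axon GenePix 4000B read signal at 635 nm and misprints at 532 nm.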

[2] = molecular target: HaloTag-ING2 PHD (mouse Ing2 200-280)
Procedure, shortened: as §1

[3] = molecular target: anti-H3K4me3 antibody ab8580
Procedure, shortened: as §1

[4] = molecular target: anti-H3K9me3 antibody ab8898
Procedure, shortened: as §1

[5] = peptide modifications: H3R8cit H3S10ph, binder concentration: 1:2,000 dilution
[6] = peptide modifications: H3R8cit H3S10ph, binder concentration: 1:10,000 dilution
[7] = peptide modifications: H3R8me1 H3K9me1, binder concentration: 1:2,000 dilution
[8] = peptide modifications: H3R8me1 H3K9me1, binder concentration: 1:10,000 dilution
[9] = peptide modifications: H3R8me1 H3K9ac, binder concentration: 1:2,000 dilution
[10] = peptide modifications: H3R8me1 H3K9ac, binder concentration: 1:10,000 dilution
[11] = peptide modifications: H3R8cit, binder concentration: 1:2,000 dilution
[12] = peptide modifications: H3R8cit, binder concentration: 1:10,000 dilution
[13] = peptide modifications: H3R8cit H3K9me2, binder concentration: 1:2,000 dilution
[14] = peptide modifications: H3R8cit H3K9me2, binder concentration: 1:10,000 dilution
[15] = peptide modifications: H3R8me1 H3T11ph, binder concentration: 1:2,000 dilution
[16] = peptide modifications: H3R8me1 H3T11ph, binder concentration: 1:10,000 dilution
[17] = peptide modifications: H3R8me2a, binder concentration: 1:2,000 dilution
[18] = peptide modifications: H3R8me2a, binder concentration: 1:10,000 dilution
[19] = peptide modifications: H3R8me1 H3S10ph, binder concentration: 1:2,000 dilution
[20] = peptide modifications: H3R8me1 H3S10ph, binder concentration: 1:10,000 dilution
[21] = peptide modifications: H3R8me1, binder concentration: 1:2,000 dilution
[22] = peptide modifications: H3R8me1, binder concentration: 1:10,000 dilution
[23] = peptide modifications: H3R8me2a H3K9me2, binder concentration: 1:2,000 dilution
[24] = peptide modifications: H3R8me2a H3K9me2, binder concentration: 1:10,000 dilution

B1: H3 5-17 Q T A Rcit K Sph T G G K A P R (peptide)
chain: QTARKSTGGKAPR
peptide microarray binding signal ([1]; peptide modifications: H3R8cit H3S10ph, binder concentration: 50 nM): 0.00417 ± 0.00041 | peptide microarray binding signal ([1]; peptide modifications: H3R8cit H3S10ph, binder concentration: 500 nM): 0.0107 ± 0.0011 | peptide microarray binding signal ([2]; peptide modifications: H3R8cit H3S10ph, binder concentration: 10 nM): 0.00949 ± 0.0015 | peptide microarray binding signal ([2]; peptide modifications: H3R8cit H3S10ph, binder concentration: 100 nM): 0.0187 ± 0.0059 | peptide microarray binding signal [3, 5]: 0.00211 ± 0.00036 | peptide microarray binding signal [3, 6]: 0.00194 ± 0.00019 | peptide microarray binding signal [4, 5]: 0.00183 ± 0.00048 | peptide microarray binding signal [4, 6]: 0.00133 ± 7.9e-05

B2: H3 5-17 Q T A Rme Kme S T G G K A P R (peptide)
chain: QTARKSTGGKAPR
peptide microarray binding signal ([1]; peptide modifications: H3R8me1 H3K9me1, binder concentration: 50 nM): 0.01 ± 0.0016 | peptide microarray binding signal ([1]; peptide modifications: H3R8me1 H3K9me1, binder concentration: 500 nM): 0.0241 ± 0.0051 | peptide microarray binding signal ([2]; peptide modifications: H3R8me1 H3K9me1, binder concentration: 10 nM): 0.0382 ± 0.016 | peptide microarray binding signal ([2]; peptide modifications: H3R8me1 H3K9me1, binder concentration: 100 nM): 0.0483 ± 0.0026 | peptide microarray binding signal [3, 7]: 0.0217 ± 0.00038 | peptide microarray binding signal [3, 8]: 0.0201 ± 0.0019 | peptide microarray binding signal [4, 7]: 0.034 ± 0.009 | peptide microarray binding signal [4, 8]: 0.0236 ± 0.0018

B3: H3 5-17 Q T A Rme Kac S T G G K A P R (peptide)
chain: QTARKSTGGKAPR
peptide microarray binding signal ([1]; peptide modifications: H3R8me1 H3K9ac, binder concentration: 50 nM): 0.0137 ± 0.00035 | peptide microarray binding signal ([1]; peptide modifications: H3R8me1 H3K9ac, binder concentration: 500 nM): 0.0307 ± 0.0019 | peptide microarray binding signal ([2]; peptide modifications: H3R8me1 H3K9ac, binder concentration: 10 nM): 0.0479 ± 0.004 | peptide microarray binding signal ([2]; peptide modifications: H3R8me1 H3K9ac, binder concentration: 100 nM): 0.0783 ± 0.0015 | peptide microarray binding signal [3, 9]: 0.0231 ± 0.0043 | peptide microarray binding signal [3, 10]: 0.0272 ± 0.0053 | peptide microarray binding signal [4, 9]: 0.0277 ± 0.0029 | peptide microarray binding signal [4, 10]: 0.0205 ± 0.00081

B4: H3 5-17 Q T A Rcit K S T G G K A P R (peptide)
chain: QTARKSTGGKAPR
peptide microarray binding signal ([1]; peptide modifications: H3R8cit, binder concentration: 50 nM): 0.0063 ± 0.00069 | peptide microarray binding signal ([1]; peptide modifications: H3R8cit, binder concentration: 500 nM): 0.00719 ± 0.0018 | peptide microarray binding signal ([2]; peptide modifications: H3R8cit, binder concentration: 10 nM): 0.0115 ± 0.0029 | peptide microarray binding signal ([2]; peptide modifications: H3R8cit, binder concentration: 100 nM): 0.00574 ± 0.00039 | peptide microarray binding signal [3, 11]: 0.00504 ± 0.0019 | peptide microarray binding signal [3, 12]: 0.0142 ± 0.0043 | peptide microarray binding signal [4, 11]: 0.00642 ± 0.0027 | peptide microarray binding signal [4, 12]: 0.00588 ± 0.00093

B5: H3 5-17 Q T A Rcit Kme2 S T G G K A P R (peptide)
chain: QTARKSTGGKAPR
peptide microarray binding signal ([1]; peptide modifications: H3R8cit H3K9me2, binder concentration: 50 nM): 0.0094 ± 0.00026 | peptide microarray binding signal ([1]; peptide modifications: H3R8cit H3K9me2, binder concentration: 500 nM): 0.0211 ± 0.0019 | peptide microarray binding signal ([2]; peptide modifications: H3R8cit H3K9me2, binder concentration: 10 nM): 0.0388 ± 0.00083 | peptide microarray binding signal ([2]; peptide modifications: H3R8cit H3K9me2, binder concentration: 100 nM): 0.0648 ± 0.0026 | peptide microarray binding signal [3, 13]: 0.016 ± 0.0013 | peptide microarray binding signal [3, 14]: 0.0193 ± 0.00081 | peptide microarray binding signal [4, 13]: 0.271 ± 0.036 | peptide microarray binding signal [4, 14]: 0.197 ± 0.037

B6: H3 5-17 Q T A Rme K S Tph G G K A P R (peptide)
chain: QTARKSTGGKAPR
peptide microarray binding signal ([1]; peptide modifications: H3R8me1 H3T11ph, binder concentration: 50 nM): 0.00818 ± 0.0006 | peptide microarray binding signal ([1]; peptide modifications: H3R8me1 H3T11ph, binder concentration: 500 nM): 0.017 ± 0.0013 | peptide microarray binding signal ([2]; peptide modifications: H3R8me1 H3T11ph, binder concentration: 10 nM): 0.0191 ± 0.0015 | peptide microarray binding signal ([2]; peptide modifications: H3R8me1 H3T11ph, binder concentration: 100 nM): 0.042 ± 0.0045 | peptide microarray binding signal [3, 15]: 0.00244 ± 0.00022 | peptide microarray binding signal [3, 16]: 0.00428 ± 0.00027 | peptide microarray binding signal [4, 15]: 0.0103 ± 0.012 | peptide microarray binding signal [4, 16]: 0.012 ± 0.01

B7: H3 5-17 Q T A Rme2a K S T G G K A P R (peptide)
chain: QTARKSTGGKAPR
peptide microarray binding signal ([1]; peptide modifications: H3R8me2a, binder concentration: 50 nM): 0.00386 ± 0.00017 | peptide microarray binding signal ([1]; peptide modifications: H3R8me2a, binder concentration: 500 nM): 0.00367 ± 0.00047 | peptide microarray binding signal ([2]; peptide modifications: H3R8me2a, binder concentration: 10 nM): 0.00346 | peptide microarray binding signal ([2]; peptide modifications: H3R8me2a, binder concentration: 100 nM): 0.0034 ± 0.00021 | peptide microarray binding signal [3, 17]: 0.0114 ± 0.0019 | peptide microarray binding signal [3, 18]: 0.00793 ± 0.00067 | peptide microarray binding signal [4, 17]: 0.00296 ± 0.00055 | peptide microarray binding signal [4, 18]: 0.00565 ± 0.0013

B8: H3 5-17 Q T A Rme K Sph T G G K A P R (peptide)
chain: QTARKSTGGKAPR
peptide microarray binding signal ([1]; peptide modifications: H3R8me1 H3S10ph, binder concentration: 50 nM): 0.0079 ± 0.00028 | peptide microarray binding signal ([1]; peptide modifications: H3R8me1 H3S10ph, binder concentration: 500 nM): 0.0149 ± 0.003 | peptide microarray binding signal ([2]; peptide modifications: H3R8me1 H3S10ph, binder concentration: 10 nM): 0.0175 ± 0.0014 | peptide microarray binding signal ([2]; peptide modifications: H3R8me1 H3S10ph, binder concentration: 100 nM): 0.0298 ± 0.002 | peptide microarray binding signal [3, 19]: 0.00208 ± 0.00022 | peptide microarray binding signal [3, 20]: 0.00217 ± 0.00011 | peptide microarray binding signal [4, 19]: 0.00359 ± 0.00056 | peptide microarray binding signal [4, 20]: 0.00306

B9: H3 5-17 Q T A Rme K S T G G K A P R (peptide)
chain: QTARKSTGGKAPR
peptide microarray binding signal ([1]; peptide modifications: H3R8me1, binder concentration: 50 nM): 0.00589 ± 0.00021 | peptide microarray binding signal ([1]; peptide modifications: H3R8me1, binder concentration: 500 nM): 0.00448 ± 0.00015 | peptide microarray binding signal ([2]; peptide modifications: H3R8me1, binder concentration: 10 nM): 0.0037 ± 7.9e-05 | peptide microarray binding signal ([2]; peptide modifications: H3R8me1, binder concentration: 100 nM): 0.00262 | peptide microarray binding signal [3, 21]: 0.0014 ± 0.00011 | peptide microarray binding signal [3, 22]: 0.00417 ± 0.00061 | peptide microarray binding signal [4, 21]: 0.00305 ± 0.00038 | peptide microarray binding signal [4, 22]: 0.00755 ± 0.00014

B10: H3 5-17 Q T A Rme2a Kme2 S T G G K A P R (peptide)
chain: QTARKSTGGKAPR
peptide microarray binding signal ([1]; peptide modifications: H3R8me2a H3K9me2, binder concentration: 50 nM): 0.007555 ± 2.4e-05 | peptide microarray binding signal ([1]; peptide modifications: H3R8me2a H3K9me2, binder concentration: 500 nM): 0.0185 ± 0.0016 | peptide microarray binding signal ([2]; peptide modifications: H3R8me2a H3K9me2, binder concentration: 10 nM): 0.0456 ± 0.0053 | peptide microarray binding signal ([2]; peptide modifications: H3R8me2a H3K9me2, binder concentration: 100 nM): 0.0526 ± 0.0031 | peptide microarray binding signal [3, 23]: 0.032 ± 0.0036 | peptide microarray binding signal [3, 24]: 0.0252 ± 0.0039 | peptide microarray binding signal [4, 23]: 0.185 ± 0.023 | peptide microarray binding signal [4, 24]: 0.104 ± 0.0059
